Screens: PubChem BioAssay, National Center for Advancing Translational Sciences (NCATS)
The sample as a whole holds a higher share of hits than the screen did.
Shiga toxin inh: Shiga toxin inhibition; Vero cells, Shiga toxin protein synthesis inhibition reporter; inhibition, % at 38.7 µM; 9.2% of 290,000 active; AID 2315; in the data active means inhibition mostly above about 28%, no sharp cut-off; inactive means mostly below about 43%; further: 0% is about no effect
Giardia FBPA inh: inhibitors of Giardia lamblia fructose-1,6-bisphosphate aldolase | A8B2U2 | purified Giardia FBPA | Potency, µM (top dose mostly 59.6 µM), without a hit: top-dose activity, negative = inhibition, most hits filed as inhibitors | 0.71% of 290,000 active | AID 2451; further: potency means the concentration at half of the fitted maximal effect; on the % scale 0 is the no-effect control and ±100 the full control effect; nearly all actives have a fitted effect of over 55% in size
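Giardia FBPA (40 nM reagent) was preincubated 10 min at RT with compound (up to 57.5 uM final), then substrate plus GAPDH/TPI/NAD/arsenate coupling system with diaphorase/resazurin was added; resorufin fluorescence (525/598 nm) was read after 20 min.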
CHX counter: counter-screen for Shiga toxin inhibitors: cycloheximide protein synthesis inhibition; cell reporter, cycloheximide protein synthesis inhibition counterscreen; AID 2314; 12% of 300,000 active; max response, %; in the data active means max response mostly above about 13%, no sharp cut-off; inactive means mostly below about 14%; further: read at 38.3 µM for the half of the compounds with a filed dose; 0% is about no effect
LmPK inh: inhibitors of Leishmania mexicana pyruvate kinase. 0.37% of 290,000 active. Potency, µM (series often up to 57.5 µM), inactives show top-dose activity change, negative = inhibition, usual class: inhibitors. purified LmPK, Kinase-Glo ATP luminescence, 1 h; further: potency means the concentration at half of the fitted maximal effect; on the % scale 0 is the no-effect control and ±100 the full control effect
Target sequence (Q27686 whole entry, looked up): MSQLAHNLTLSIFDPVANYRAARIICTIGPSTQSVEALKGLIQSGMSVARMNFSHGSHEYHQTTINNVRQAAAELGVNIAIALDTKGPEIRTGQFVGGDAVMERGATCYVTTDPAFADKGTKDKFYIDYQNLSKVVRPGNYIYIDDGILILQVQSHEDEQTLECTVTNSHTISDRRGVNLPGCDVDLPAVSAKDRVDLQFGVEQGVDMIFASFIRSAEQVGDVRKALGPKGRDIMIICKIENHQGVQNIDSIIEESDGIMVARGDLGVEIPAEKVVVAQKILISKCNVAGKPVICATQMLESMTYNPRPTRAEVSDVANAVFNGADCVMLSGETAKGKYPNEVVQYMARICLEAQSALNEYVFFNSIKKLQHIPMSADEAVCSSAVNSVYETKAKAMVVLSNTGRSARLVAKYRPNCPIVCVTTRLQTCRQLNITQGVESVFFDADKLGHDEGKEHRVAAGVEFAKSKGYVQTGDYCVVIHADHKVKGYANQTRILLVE
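ATP generated from ADP (0.1 mM) and PEP (0.5 mM) by 0.1 nM LmPK over 1 h at room temperature (pH 7.2 imidazole buffer) was detected by coupled luciferase luminescence. Values were normalized to uninhibited and no-enzyme wells.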
TbPYK inhibitor: inhibitors of Trypanosoma brucei pyruvate kinase. Q57TT1. TbPYK enzyme, Kinase-Glo Plus ATP luminescence, 45 min. Potency, µM (titrated, usually from 76.8 µM), for the others: at the top dose activity, negative = inhibition, most hits filed as inhibitors. 0.12% of 410,000 active. AID 624173; further: potency means the concentration at half of the fitted maximal effect; on the % scale 0 is the no-effect control and ±100 the full control effect; nearly all actives have a fitted effect of over 50% in size
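T. brucei PYK with substrate was exposed to pin-transferred compounds across a concentration series, then started with 130 uM ADP (final). After 45 min at room temperature, Kinase-Glo Plus luminescence was read, normalized and curve-fitted.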
RE007 growth inh: less growth of the S. pombe RE007 Vpr strain | 0.21% of 360,000 active | S. pombe RE007 Vpr strain, BacTiter-Glo ATP luminescence, 24 h | Potency, µM (titrated, usually from 92.2 µM), inactives show at the top dose activity change, negative = less growth, actives largely listed as inhibitors | AID 651644; active means well fitted falling curve with a large enough effect; inconclusive means small, poorly fitted or top-dose-only effect; inactive means no such curve, though single readings can be large or run the other way; further: potency means the concentration at half of the fitted maximal effect; on the % scale 0 is the no-effect control and ±100 the full control effect; nearly all actives have a fitted effect of over 50% in size
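Fission yeast strain RE007, carrying one chromosomally integrated HIV-1 vpr copy, was seeded at OD 0.01 in PMG+AL medium with 23 nL pinned compound. After 24 h at 30 °C and 99% humidity, viability was read by BacTiter-Glo luminescence.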
Numbers without * were called inactive; i = inactive; ? = inconclusive; · = no result given; + = active, no number; [ ] = dose if it differs, or a comment. Unless noted, the call rests on the fitted dose curve; in most records, active means well fitted curve in the direction sought with a large enough effect; inconclusive means small, poorly fitted or top-dose-only effect, or another doubt; inactive means no such curve, though single readings can be large; an effect the other way counts as inactive or inconclusive.

SMILES	Shiga toxin inh	Giardia FBPA inh	CHX counter	LmPK inh	TbPYK inhibitor	RE007 growth inh
COc1cccc(OCCn2cc(C=O)c3ccccc32)c1	·	1%	23*	5%	0%	11%
CN(C)c1cccc(C(=O)Nc2cccc(F)c2)c1	68*	?	41*	-1%	-1%	?
CC1(C)Cc2c(sc3nc(SCC(=O)O)nc(N)c23)CO1	24	3%	-4	?	?	-24%
CN(C)S(=O)(=O)c1ccc2c(c1)nc(CCC(=O)Nc1ccc3c(c1)OCO3)n2C	48*	-11%	9.6*	1%	2%	3%
Cc1ccc2nc(SCC(=O)Nc3nnc(SCC(N)=O)s3)[nH]c2c1	-7	2%	-3	15%	1%	12%
C/C(=N\NC(=S)NCc1ccccc1)c1ccccc1	+	15%	28*	3%	-6%	-10%
c1ccc(-c2[nH]c(-c3ccccc3)[n+](CC3CO3)c2-c2ccccc2)cc1 (stereo not given)	28	13%	50*	3%	-6%	-7%
O=C(NN1CCOCC1)c1cccc(COc2cccc(Br)c2)c1	61	2%	16*	11%	-3%	26%
c1ccc2sc(N3CCCCC3)nc2c1	·	·	·	·	0%	-23%
COCC(C)n1c(C)cc(C(=O)CSc2ccc(NC(C)=O)cc2)c1C (stereo not given)	52*	5%	26*	0%	-3%	19%
O=C(N/N=C/c1ccncc1)c1ccc2c(c1)OCO2	76*	0%	24*	-3%	2%	-14%
C=C/C=C/CC1=C(C)[C@@H](OC(=O)[C@@H]2[C@@H](/C=C(\C)C(=O)OC)C2(C)C)CC1=O (tested in a mixture with another compound)	·	·	·	·	-4%	·
Cc1ccc(NC(=O)C2Cc3ccccc3C(=O)O2)cc1 (stereo not given)	87*	0%	36*	-12%	-6%	16%
CC(C)SCc1nc2ccccc2[nH]1	14	-11%	15*	-12%	-1%	13%
COc1cccc(-c2noc(CCCC(=O)NC3CCCC3)n2)c1	4	-7%	15*	-2%	-5%	-2%
O=C(c1cccnc1)N1CCc2ccccc21	-13	-3%	-2	3%	-20%	3%
COc1ccc(-c2noc(-c3ccc(N4CCCCC4C)c([N+](=O)[O-])c3)n2)cc1OC (stereo not given)	·	·	·	·	5%	·
N#C/C(=C/c1ccc(N2CCCCC2)o1)c1cccc(F)c1	65*	?	39*	-1%	-38%	-21%
COc1ccc(OC)c(NC(=O)N(C)CCc2c(C)nn(C)c2C)c1	·	·	·	·	0%	·
O=C(NC(=S)Nc1ccc(Cc2ccncc2)cc1)c1ccc(F)cc1	27	-9%	18*	8%	-5%	-12%
O=C(NCc1ccccc1F)c1cccc(NC(=O)N2CCSc3ncccc32)c1	·	·	·	·	-1%[15.4 µM]	·
CCCC(=O)Nc1ccc(N2CCOCC2)cc1	2	-24%	9	0%	-2%	1%
N#Cc1ccsc1NC(=O)COC(=O)c1ccc2ccccc2c1	+	0%	54*	1%	11%	14%
COc1nc(Nc2ccc(C(C)=O)cc2)nc(OC)n1	53*	-1%	18*	-6%	-8%	-4%
O=C(c1ccco1)N1CCN(c2nnc(-c3ccccc3)c3ccccc23)CC1	-8	-1%	-4	-6%	-1%	-1%
SMILES	Shiga toxin inh	Giardia FBPA inh	CHX counter	LmPK inh	TbPYK inhibitor	RE007 growth inh
NC(=S)N/N=C/c1ccc(C23CC4CC(CC(C4)C2)C3)cc1	79*	10%	22*	-1%	4%	8%
COc1ccc2oc(C(=O)N(C)Cc3ccc4c(c3)OCCO4)c(C)c2c1	·	·	·	·	0%	12%
O=C(NNC(=O)c1ccco1)c1ccco1	·	·	·	·	-6%	13%
O=C(CNc1cccc2ccccc12)N/N=C/C=C/c1ccco1	-8	-4%	-4	-5%	-5%	3%
CCc1nc2ccc(C(=O)NCc3ccccc3C)cc2nc1CC	·	·	·	·	-11%	·
Cc1noc(C)c1-c1ccc2ncnc(NCc3ccccc3Cl)c2c1	-4	0%	2	·	·	·
